Drawing on PubChem BioAssay (Tox21), this text covers Potency for 40 compounds.

Inconclusive results are not listed. Where a call stands in place of a potency, no number is given. Active and inactive are the calls of the source. Calls follow the shape of the dose curve; as a rule, active = well fitted inhibition curve with a large enough effect in the repeat runs; inconclusive = weak or mixed curves, or effect the other way; inactive = no such curve, though single readings can be large or run the other way.
Potency is read from the fitted curve at half-maximal effect.

The assay in a line: qHTS assay to identify small molecule antagonists of the retinoic acid receptor (RAR) signaling pathway (AID 1159552; also: nearly all actives have a fitted effect of over 50% in size). The settings on record: C3RL4 RARE luciferase reporter, retinol-stimulated, 6 h; series mostly up to 92.4 µM. From the text: National Center for Advancing Translational Sciences [NCATS]
NIH Chemical Genomics Center [NCGC]
U.S. Environmental Protection Agency [EPA]
National Institutes of Environmental Health Sciences [NIEHS]
National Toxicology Program [NTP]
U.S. Food and Drug Administration [FDA]
All-trans Retinoic acid (atRA) is the potent natural metabolite of retinol and plays an important role in normal embryonic development and maintenance of cellular phenotype in adult animals. atRA is the activating ligand for the retinoic acid receptors (RARs) which form heterodimers with retinoid X receptors (RXRs) on the retinoic acid response element (RARE). Through activation of the RAR/RXRs nuclear receptors, atRA regulates the transcription of a large number of protein-coding genes and regulatory RNAs. Intracellular levels of atRA are controlled by the retinol signaling pathway (RSP) that regulates the biosynthesis and catabolism of atRA to maintain physiological levels. Chemicals that interfere with the RSP can cause abnormal intracellular levels of atRA and therefore are potential developmental toxicants. To assess compounds for the potential adverse effect on embryonic development through interfering with retinol signaling, a cell-based RARE luciferase reporter gene assay was used. C3RL4 cell line (OARSA/CFSAN/FDA, Laurel, MD) was used to screen Tox21 10K compound library for identifying inhibitors of the RSP.
Tox21 Assay Protocol Summary:
C3RL4 cells were seeded at 1,000/well in 4 uL of assay medium into white solid 1,536-well tissue culture plates (Greiner Bio-One North America Inc. Monroe, NC) using a Multidrop Combi (Thermo Scientific, Waltham, MA) dispenser. After incubation at 37 C and 5% CO2 for an overnight, 23 nL of compounds dissolved in DMSO, positive control or DMSO only were transferred by a Pintool station (Kalypsys, San Diego, CA). One ul of 1 uM (final concentration) of Retinol was added right after the compound addition by using a Flying Reagent Dispenser (FRD) (Aurora Discovery, San Diego, CA). After 6 hr incubation at 37 C and 5% CO2, 5 uL of Amplite Luciferase reagent (AAT Bioquest Inc. Sunnyvale, CA) was added to each assay plate using an FRD. Luminescence was quantified on a ViewLux plate reader (PerkinElmer, Waltham, MA) after 30 min incubation at room temperature.
`Clc1ccc(C(Cl)(Cl)Cl)c(Cl)c1`: the Potency entry is “inactive”.
`CC(C)CC(C)Nc1ccc(Nc2ccccc2)cc1` (stereo not given): the Potency result is “inactive”.
On to `COCC(=O)N(c1c(C)cccc1C)[C@H](C)C(=O)OC`, for which the Potency entry is “inactive”.
As for `CC(C)CBr`, the Potency result was “inactive”.
Turning to `O=C(Nc1ccc2[nH]ccc2c1)c1cc2cc(F)ccc2n1Cc1cccc(F)c1`, the Potency is 68.6 µM (active).
Consider `Cl/C=C\CCl`, for which the Potency entry is “inactive”.
Take `CCCCCCCCCBr`: the Potency entry is “inactive”.
As for `CC(C)C1CCC(Cc2ccc(Cl)cc2)C1(O)Cn1cncn1` (stereo not given), the Potency was 42.8 µM (active).
With `ClC1=C(Cl)C2(Cl)C3C(Cl)C(Cl)CC3C1(Cl)C2(Cl)Cl` (stereo not given), the Potency is 54.5 µM (active).
For `CC(C)OS(C)(=O)=O`, the Potency entry is “inactive”.
Turning to `ClC1=C(Cl)[C@]2(Cl)[C@@H]3[C@@H](Cl)[C@H](Cl)C[C@@H]3[C@@]1(Cl)C2(Cl)Cl`, the Potency entry is “inactive”.
`C=CCC1=C(C)C(OC(=O)C2C(C=C(C)C)C2(C)C)CC1=O` (stereo not given): the Potency is 61.1 µM (active).
`FC(F)(F)c1cccc(C2=CCN(CCc3ccc4ccccc4c3)CC2)c1`: the Potency result is “inactive”.
Take `CC(=O)C(Cl)(Cl)Cl`: the Potency was 29.6 µM (active).
Consider `CCCN(CCC)c1c([N+](=O)[O-])cc(S(N)(=O)=O)cc1[N+](=O)[O-]`, for which the Potency is 48.6 µM (active).
The value for `O=C(Cl)c1ccc(Cl)cc1` was “inactive”.
Consider `O=[N+]([O-])c1cc(Cl)ccc1Cl`, for which the Potency entry was “inactive”.
`N#CCCC(Br)(C#N)CBr` (stereo not given): the Potency was 21.7 µM (active).
In the case of `CC(c1ccc(O)cc1)c1ccc(O)cc1`, the Potency result is “inactive”.
In the case of `CC(C)OC(=O)C(O)(c1ccc(Cl)cc1)c1ccc(Cl)cc1`, the Potency was 43.3 µM (active).
Regarding `N#CNC#N`, the Potency entry was “inactive”.
Turning to `CC[C@H]1C[C@@H]2C[C@H]3c4[nH]c5ccc(OC)cc5c4CCN(C2)[C@@H]13`, the Potency result is “inactive”.
As for `Cn1[nH]nnc1=S`, the Potency entry was “inactive”.
Consider `CC(=O)Nc1ccc2c(c1)Cc1ccccc1-2`, for which the Potency result was “inactive”.
As to `c1cc[c]([Sb]([c]2ccccc2)[c]2ccccc2)cc1`, the Potency was 61.1 µM (active).
In the case of `CC(C)CCCCCOC(=O)c1ccccc1C(=O)OCCCCCC(C)C`, the Potency entry is “inactive”.
Regarding `O=CC(Br)(Br)Br`, the Potency was 27.2 µM (active).
Turning to `CSCCCN=C=S`, the Potency result is “inactive”.
For `NNC(=O)c1ccccc1`, the Potency entry was “inactive”.
As to `O=C1C=CC(=O)c2ccccc21`, the Potency was 27.3 µM (active).
With `CCc1nn(C)c(C(=O)NCc2ccc(C(C)(C)C)cc2)c1Cl`, the Potency is 27.3 µM (active).
For the compound `ClC1=C(Cl)[C@]2(Cl)[C@@H]3[C@@H]4C[C@@H]([C@H]5O[C@@H]45)[C@@H]3[C@@]1(Cl)C2(Cl)Cl`, the Potency is 27.3 µM (active).
In the case of `CCCCCCCCCCCCBr`, the Potency result was “inactive”.
The value for `Cc1ccc(CCl)cc1` was “inactive”.
For `Cc1c(Cl)c(=O)oc2cc(OP(=O)(OCCCl)OCCCl)ccc12`, the Potency result was “inactive”.
Consider `O=c1[nH]c2ccccc2n1C1CCN(CCCC(c2ccc(F)cc2)c2ccc(F)cc2)CC1`, for which the Potency was 61.1 µM (active).
As to `[Cl][Sn]([c]1ccccc1)([c]1ccccc1)[c]1ccccc1`, the Potency was 0.092 µM (active).
For `N#CCCO`, the Potency result was “inactive”.
The result for `C[C@@H]1O[C@@H](O[C@H]2C[C@@H](O)[C@]3(CO)[C@H]4[C@H](O)C[C@]5(C)[C@@H](C6=CC(=O)OC6)CC[C@]5(O)[C@@H]4CC[C@]3(O)C2)[C@H](O)[C@H](O)[C@H]1O` reads “inactive”.
As for `Oc1cccc(-c2ccccc2)c1`, the Potency result is “inactive”.
